Experimental data from PubChem BioAssay.
The source made the active and inactive calls.

Tests used:
[1] = system: Plasmodium falciparum Sir2 (PF13_0152, Sir2A); experiment: Plasmodium falciparum Sir2A binding compounds – biochemical, small-molecule microarray, 635 nm fluorescence, primary screen (AID 1098); settings: fluorescence 635 nm, higher = more signal;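 note: score merges spot fluorescence intensity with its signal-to-noise ratio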
[2] = probe aDKK1 binding to arrayed compounds – biochemical, biotinylated probe, 635/667 nm fluorescence, primary screen (AID 1099); settings: small-molecule microarray, higher = more signal;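 note: score merges 667nm spot fluorescence with signal to noise across triplicate slides; reference of the scale not given here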
[3] = probe aCHRDL2 binding to arrayed compounds – biochemical, biotinylated probe, 635/667 nm fluorescence, primary screen (AID 1100); settings: small-molecule microarray, higher = more signal
[4] = change in splice reporter luminescence, either direction, cell-based, HEK293, spliceosome inhibition project, primary screen (AID 1101); settings: HEK293 splicing luciferase reporter, 24 h, higher = more signal, called active from +8 up or from −8 down;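 note: HEK293 cells carrying a splicing-competent luciferase reporter gene; test concentration not given here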
[5] = molecular target: Fibroblast growth factor 10 (Homo sapiens) (UniProt O15520); experiment: compounds binding fibroblast growth factor 10 – biochemical, small-molecule microarray, 635 nm fluorescence, primary screen (AID 1102); settings: FGF10 binding, fluorescence 635 nm, higher = more signal
[6] = system: glycogen synthase kinase-3 (GSK3A per assay name; protocol says GSK3B); experiment: compounds binding glycogen synthase kinase-3 – biochemical, small-molecule microarray, 635 nm fluorescence, GSK3A, primary screen (AID 1103); settings: fluorescence 635 nm, higher = more signal; note: the record names both GSK3A and GSK3B
[7] = molecular target: Epidermal growth factor receptor (Homo sapiens) (UniProt P00533); experiment: compounds binding epidermal growth factor receptor – biochemical, small-molecule microarray, 635 nm fluorescence, primary screen (AID 1104); settings: EGFR binding, higher = more signal;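 note: score merges 667 nm emission intensity with spot signal to noise over triplicate slides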
[8] = molecular target: Follistatin-related protein 3 (Homo sapiens) (UniProt O95633); experiment: compounds binding follistatin-related protein 3 – biochemical, small-molecule microarray, 635 nm fluorescence, primary screen (AID 1105); settings: FSTL3 binding, higher = more signal;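 note: score merges emission near 667 nm and signal to noise per printed spot across three slides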
[9] = molecular target: Dickkopf-related protein 1 (Homo sapiens) (UniProt O94907); experiment: small molecules binding DKK1 protein – biochemical, small-molecule microarray, 635 nm fluorescence scan, primary screen (AID 1106); settings: higher = more signal;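 note: score merges emission near 667 nm with signal to noise over three replicate slides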
[10] = system: Inhibin beta A chain (activin A); experiment: small molecules binding activin A – biochemical, small-molecule microarray, 635 nm fluorescence scan, primary screen (AID 1107); settings: INHBA, higher = more signal;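 note: mouse activin A protein probed at 4.33 µg/mL on printed slides; score merges bound-protein fluorescence near 667 nm with spot signal-to-noise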

Chain of Dickkopf-related protein 1 (Homo sapiens) (O94907 whole entry, looked up): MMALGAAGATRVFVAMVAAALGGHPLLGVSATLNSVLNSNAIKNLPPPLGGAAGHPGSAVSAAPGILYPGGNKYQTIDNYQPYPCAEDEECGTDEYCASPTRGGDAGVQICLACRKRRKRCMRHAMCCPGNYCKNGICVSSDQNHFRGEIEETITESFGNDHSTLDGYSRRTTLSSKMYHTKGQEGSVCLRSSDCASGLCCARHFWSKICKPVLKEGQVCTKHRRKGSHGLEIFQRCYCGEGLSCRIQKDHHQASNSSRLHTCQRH
Chain of Follistatin-related protein 3 (Homo sapiens) (O95633 whole entry, looked up): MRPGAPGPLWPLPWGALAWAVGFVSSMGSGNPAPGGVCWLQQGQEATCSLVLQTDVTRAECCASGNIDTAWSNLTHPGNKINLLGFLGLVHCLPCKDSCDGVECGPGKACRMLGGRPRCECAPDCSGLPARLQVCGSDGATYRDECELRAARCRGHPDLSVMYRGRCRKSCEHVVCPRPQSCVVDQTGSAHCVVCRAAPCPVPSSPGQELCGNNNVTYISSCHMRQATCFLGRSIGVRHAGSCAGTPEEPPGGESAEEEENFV
Chain of Fibroblast growth factor 10 (Homo sapiens) (O15520 whole entry, looked up): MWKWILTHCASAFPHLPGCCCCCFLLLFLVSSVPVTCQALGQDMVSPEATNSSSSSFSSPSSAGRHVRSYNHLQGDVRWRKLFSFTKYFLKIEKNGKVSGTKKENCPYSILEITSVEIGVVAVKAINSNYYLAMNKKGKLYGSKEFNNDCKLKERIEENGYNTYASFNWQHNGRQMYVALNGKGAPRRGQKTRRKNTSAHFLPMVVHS
Chain of Epidermal growth factor receptor (Homo sapiens) (P00533 whole entry, looked up): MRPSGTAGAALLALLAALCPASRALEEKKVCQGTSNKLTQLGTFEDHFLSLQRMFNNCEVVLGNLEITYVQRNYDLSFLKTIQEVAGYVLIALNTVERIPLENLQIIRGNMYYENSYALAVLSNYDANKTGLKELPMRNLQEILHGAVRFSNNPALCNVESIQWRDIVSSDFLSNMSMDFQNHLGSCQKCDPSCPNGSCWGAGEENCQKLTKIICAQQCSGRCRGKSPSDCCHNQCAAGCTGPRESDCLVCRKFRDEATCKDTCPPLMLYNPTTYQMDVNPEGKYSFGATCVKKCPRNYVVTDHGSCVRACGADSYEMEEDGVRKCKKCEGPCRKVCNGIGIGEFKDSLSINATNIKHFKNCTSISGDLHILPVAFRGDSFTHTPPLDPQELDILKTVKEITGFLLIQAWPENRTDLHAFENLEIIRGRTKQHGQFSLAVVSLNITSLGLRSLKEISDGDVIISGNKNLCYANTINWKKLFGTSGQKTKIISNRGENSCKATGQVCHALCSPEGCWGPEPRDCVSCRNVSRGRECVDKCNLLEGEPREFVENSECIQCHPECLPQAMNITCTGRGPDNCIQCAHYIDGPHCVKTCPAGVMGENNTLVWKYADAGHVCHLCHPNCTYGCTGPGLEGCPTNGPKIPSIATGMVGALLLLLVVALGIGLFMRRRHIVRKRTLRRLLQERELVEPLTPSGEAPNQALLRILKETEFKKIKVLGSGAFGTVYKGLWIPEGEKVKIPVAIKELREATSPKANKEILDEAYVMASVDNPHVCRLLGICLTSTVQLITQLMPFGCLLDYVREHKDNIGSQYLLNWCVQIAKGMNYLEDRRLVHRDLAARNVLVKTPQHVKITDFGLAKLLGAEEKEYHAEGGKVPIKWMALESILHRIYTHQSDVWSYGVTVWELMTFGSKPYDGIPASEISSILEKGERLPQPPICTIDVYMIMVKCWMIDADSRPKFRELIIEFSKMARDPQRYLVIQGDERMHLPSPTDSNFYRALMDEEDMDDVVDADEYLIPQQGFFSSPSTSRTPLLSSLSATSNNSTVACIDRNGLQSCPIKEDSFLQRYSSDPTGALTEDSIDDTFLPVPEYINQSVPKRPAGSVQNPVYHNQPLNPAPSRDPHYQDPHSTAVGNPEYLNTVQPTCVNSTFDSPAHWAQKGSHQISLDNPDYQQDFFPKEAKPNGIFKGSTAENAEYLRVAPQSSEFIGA

Row | Structure (SMILES) | composite z-score [1] | composite z-score [2] | composite z-score [3] | z-score [4] | composite z-score [5] | composite z-score [6] | composite z-score [7] | composite z-score [8] | composite z-score [9] | composite z-score [10]
1 | C=CC[C@@]1(C(=O)N2CCCCC2)N=C(c2ccc(OCCCO)cc2)O[C@@H]1c1ccccc1 | 1.53 | 0.833 | 0.613 | 0.411 (inactive) | 0.497 | 1.29 | 0.0106 | -0.0325 | -0.717 | 0.823
2 | COCCOC(=O)N1C(=O)[C@@]2(c3cc(C#CC4(O)CCCCCC4)ccc31)[C@H](C(=O)N1CCCCCCC1)[C@H]1C(=O)O[C@H](c3ccccc3)[C@H](c3ccccc3)N1[C@@H]2c1ccc(OCCO)cc1 | 1.65 | 2.65 | 1.45 | 0.225 (inactive) | 1.5 | 1.35 | 1.46 | 1.62 | 1.72 | 1.68
3 | C=C[C@@H](C)[C@H](OC(=O)Nc1ccc(SC)cc1)c1ccc(OCCO)cc1 | -0.435 | -0.0748 | 0.626 | -1.91 (inactive) | -0.553 | -1.14 | -0.541 | -0.138 | -0.773 | -0.0131
4 | COCCOC(=O)N1C(=O)[C@@]2(c3cc(C#Cc4ccc(OC)cc4)ccc31)[C@H](C(=O)NC[C@H](O)c1ccccc1)[C@H]1C(=O)O[C@H](c3ccccc3)[C@H](c3ccccc3)N1[C@@H]2c1ccc(O)cc1 | 0.557 | 0.139 | 0.234 | -0.577 (inactive) | 1.17 | 1.35 | 0.725 | 1.41 | 0.95 | 0.033
5 | CN1C2C=C(CCCO)C(C3C(=O)N(C(N)=O)C(=O)C32)C1c1cccs1 (stereo not given) | -0.254 | 1.3 | 0.492 | 0.359 (inactive) | 1.12 | 0.386 | -0.259 | -0.173 | 1.45 | 0.418
6 | [N-]=[N+]=Nc1ccccc1C[C@]1(C(=O)NCc2ccccc2)N=C(c2ccc(OCCCO)cc2)O[C@H]1c1ccccc1 | 1.13 | 0.966 | 1.01 | 0.843 (inactive) | 1.09 | -0.235 | -0.269 | 0.461 | -0.684 | 0.784
7 | C[C@H]1ON(c2ccc(C(=O)OC(C)(C)C)cc2)[C@@H](c2ccc(O)cc2)[C@@H]1C(=O)N1C(=O)OC[C@@H]1c1ccccc1 | 1.12 | -0.0999 | -0.232 | 0.242 (inactive) | 0.994 | 1.28 | 0.554 | 1.16 | 0.624 | -0.0428
8 | CCOC(=O)[C@@H]1[C@@H]2C(=O)N(CC)C(=O)[C@@H]2C[C@@H]1Sc1ccccc1 | 0.667 | 0.19 | 0.0774 | 1.33 (inactive) | 0.448 | 0.177 | 0.169 | 0.446 | -0.174 | 0.0622
9 | C=CC[C@@]1(C(=O)O)N=C(c2ccc(OCCCO)cc2)O[C@@H]1c1ccccc1 | 1.96 | -0.2 | 0.584 | -0.701 (inactive) | -0.21 | 1.06 | -1.9 | -1.15 | -0.659 | -0.361
10 | C=C1C2CC3C(=C4C(CO[C@@H]4[C@H]4CCCN4S(=O)(=O)c4ccccc4[N+](=O)[O-])C4C(=O)N(C)C(=O)C34)CC2C(=O)N1C (stereo not given in full) | 0.201 | -0.2 | -0.427 | 0.194 (inactive) | 0.475 | 0.0168 | -0.0553 | 0.157 | 0.298 | 0.689
11 | COC1(C)CN(Cc2ccccc2Br)[C@H](/C=C/c2ccccc2)[C@H](Cc2ccccc2)O1 (stereo not given in full) | -0.525 | -0.383 | -0.0981 | -0.792 (inactive) | -0.258 | -0.629 | -0.383 | -0.478 | -1.04 | -0.19
12 | COCCOC(=O)N1C(=O)[C@@]2(c3cc(C#Cc4ccc(OC)cc4)ccc31)[C@H](C(=O)N1CCCCCCC1)[C@H]1C(=O)O[C@H](c3ccccc3)[C@H](c3ccccc3)N1[C@@H]2c1ccc(O)cc1 | 0.773 | 1.12 | 0.522 | -0.527 (inactive) | 0.546 | 1.15 | 0.519 | 1.31 | 0.567 | 1.35
13 | [N-]=[N+]=NCc1ccccc1C[C@@]1(C(=O)N2CCCCC2)N=C(c2ccc(OCCCO)cc2)O[C@@H]1c1ccccc1N=[N+]=[N-] | 0.679 | 0.885 | 0.689 | -0.428 (inactive) | 0.128 | 0.293 | 0.13 | -0.16 | -0.276 | 1.19
14 | COC(=O)[C@@]1(Cc2ccc(OC)cc2)[C@H]2c3cc(C(=O)N(C)C)n(Cc4nc5ccccc5[nH]4)c3C[C@H]2CN1C(=O)c1ccccc1 | 0.432 | 0.956 | 0.958 | -1.21 (inactive) | 1.09 | 1.23 | 0.0916 | 1.35 | -0.463 | 0.777
15 | COc1cc(CO)cc(I)c1O[C@H]1C=C(C(=O)NCCO)C[C@@H](N(Cc2ccc(F)cc2)C(=O)C2CCCO2)[C@@H]1O (stereo not given in full) | 0.0885 | -0.139 | -0.697 | -0.0727 (inactive) | 0.182 | 0.1 | 0.346 | 0.203 | 0.208 | 0.676
16 | C=CCN1C(=O)[C@@]2(O[C@@H](CCO)[C@H]([Si](C)(C)c3ccc(OC)cc3)[C@H]2C)c2cc(N3C(=O)c4ccccc4Oc4ccccc43)ccc21 | 1.07 | -0.0987 | 0.0272 | -3.3 (inactive) | 0.916 | -0.229 | -0.262 | -0.0233 | 0.0911 | 0.0761
17 | CC(C)CCC[C@@H](C)[C@H]1CC[C@@]2(C)C3=C(CC[C@]12C)[C@@]1(C)CC[C@H](OC(=O)c2ccc(Br)cc2)C(C)(C)C1CC3 (stereo not given in full) | 0.27 | -0.153 | -0.331 | -1.13 (inactive) | 0.609 | 0.55 | 0.593 | 0.506 | 0.391 | 0.26
18 | COCCCNC(=O)[C@]1(Cc2ccccc2CN=[N+]=[N-])N=C(c2ccc(OCCCO)cc2)O[C@@H]1c1ccccc1 | 0.465 | 0.383 | 0.775 | -0.697 (inactive) | 0.573 | 0.778 | -0.251 | 0.317 | -0.817 | 0.493
19 | COc1ccccc1CN1C(=O)c2ccccc2[C@](Cc2ccccc2I)(C(=O)NC(C)C)[C@@H]1c1ccc(CO)cc1 | 0.672 | -0.132 | -0.0563 | -0.691 (inactive) | 1.32 | 1.3 | 0.457 | 1.28 | 0.312 | -0.0084
20 | C=CCNC(=O)[C@@H]1[C@H]2C(=O)O[C@H](c3ccccc3)[C@H](c3ccccc3)N2[C@H](c2ccccc2OCCO)[C@@]12C(=O)N(C(=O)OCCOC)c1ccc(C#CC3=CCCCC3)cc12 | 1.26 | 0.057 | 0.144 | -1.1 (inactive) | 1.15 | 1.16 | 0.469 | 0.831 | 0.373 | -0.0496
21 | CO[C@H]1O[C@H](CO)[C@@H](OC(=O)Nc2ccccc2-c2ccccc2)[C@H](OC(=O)Nc2ccc3c(c2)OCO3)[C@@H]1OC(=O)Nc1ccc2c(c1)OCO2 | 1.32 | 0.198 | 0.679 | -1.14 (inactive) | 1.05 | 1.34 | 0.0757 | 1.44 | 0.279 | 0.691
22 | C=CCNC(=O)[C@@H]1[C@H]2C(=O)O[C@H](c3ccccc3)[C@H](c3ccccc3)N2[C@H](c2ccc(OCCO)cc2)[C@@]12C(=O)N(C(=O)OCCOC)c1ccc(C#CC3=CCCCC3)cc12 | 1.11 | 0.331 | -0.112 | -0.57 (inactive) | 0.957 | 1.28 | 0.552 | 1.06 | 0.44 | 0.726
